Test results from the supplement of paper PMC6089552.
In all, about 3,200 compounds went through this assay and about 300 (9.4%) showed activity. This excerpt belongs to a sample that is enriched for actives.

Tested on: A673/TR/shEF
Test: cell viability (LOESS-normalised, relative to median of negative controls) (log2 ratio); higher = more viable cells (less compound effect), active = hit call of the paper (over 3 MAD below the median)
Conditions: treatment time: 72 h
Method in brief: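 Viability of A673/TR/shEF Ewing sarcoma cells was determined by CellTiter-Glo luminescence. The cells, at 1,500 per well in 384-well plates, were grown with or without doxycycline from 24 h before compound addition to switch on EWS-FLI1 shRNA knockdown, then exposed for three days to library compounds at two or more concentrations or to DMSO controls. Signals were LOESS-corrected plate by plate, normalised to the negative-control median and log2-transformed.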

[1] = 0.25 µM, library screen: screen1, EWS-FLI1 expression: high (no doxycycline)
[2] = 0.25 µM, library screen: screen1, EWS-FLI1 expression: low (doxycycline-induced shRNA knockdown)
[3] = 2.5 µM, library screen: screen1, EWS-FLI1 expression: high (no doxycycline)
[4] = 2.5 µM, library screen: screen1, EWS-FLI1 expression: low (doxycycline-induced shRNA knockdown)
[5] = 0.25 µM, library screen: screen2, EWS-FLI1 expression: high (no doxycycline)
[6] = 0.25 µM, library screen: screen2, EWS-FLI1 expression: low (doxycycline-induced shRNA knockdown)
[7] = 2.5 µM, library screen: screen2, EWS-FLI1 expression: high (no doxycycline)
[8] = 2.5 µM, library screen: screen2, EWS-FLI1 expression: low (doxycycline-induced shRNA knockdown)
[9] = 0.103 µM, library screen: screen3, EWS-FLI1 expression: high (no doxycycline)
[10] = 0.103 µM, library screen: screen3, EWS-FLI1 expression: low (doxycycline-induced shRNA knockdown)
[11] = 0.308 µM, library screen: screen3, EWS-FLI1 expression: high (no doxycycline)
[12] = 0.308 µM, library screen: screen3, EWS-FLI1 expression: low (doxycycline-induced shRNA knockdown)
[13] = 0.926 µM, library screen: screen3, EWS-FLI1 expression: high (no doxycycline)
[14] = 0.926 µM, library screen: screen3, EWS-FLI1 expression: low (doxycycline-induced shRNA knockdown)
[15] = 2.8 µM, library screen: screen3, EWS-FLI1 expression: high (no doxycycline)
[16] = 2.8 µM, library screen: screen3, EWS-FLI1 expression: low (doxycycline-induced shRNA knockdown)
[17] = 8.3 µM, library screen: screen3, EWS-FLI1 expression: high (no doxycycline)
[18] = 8.3 µM, library screen: screen3, EWS-FLI1 expression: low (doxycycline-induced shRNA knockdown)
[19] = 25 µM, library screen: screen3, EWS-FLI1 expression: high (no doxycycline)
[20] = 25 µM, library screen: screen3, EWS-FLI1 expression: low (doxycycline-induced shRNA knockdown)

Measured: cell viability (log2)

Cc1ccc2nc(NC3=NC(CC(=O)O)C(=O)N3)nc(C)c2c1 (configuration not stated)
inactive: [1] 0.016 | [2] -0.0194 | [3] 0.0679 | [4] -0.193

CCOc1cccc(=O)c2c(C)[nH]c(C)c12
inactive: [1] 0.0528 | [2] 0.134 | [3] 0.0744 | [4] 0.088

CC1=C2C(O)C(=O)OC3CC4C(C)(C)C(=O)CCC4(C)C(CC1)C23C (configuration not stated)
inactive: [1] 0.149 | [2] 0.0333 | [3] 0.0817 | [4] 0.166

CO/N=C(\C(=O)N[C@@H]1C(=O)N2C(C(=O)O)=C(CSc3nc(=O)c(=O)[nH]n3C)CS[C@H]12)c1csc(N)n1
inactive: [1] 0.112 | [2] 0.0388 | [5] 0.21 | [6] 0.115 | [3] 0.082 | [4] 0.12 | [7] 0.149 | [8] 0.12

CC(=O)Oc1c(Cl)c(C)c2c(c1Cl)OC(=O)c1c(C)c(Cl)c(OC(C)=O)c(Cl)c1O2
inactive: [1] 0.0776 | [2] 0.0649 | [3] 0.0636 | [4] -0.0345

CC1(C)C=Cc2c(cc3occ(-c4ccc5c(c4)OCO5)c(=O)c3c2O)O1
active: [1] -0.098
inactive: [2] 0.0822 | [3] 0.0137 | [4] 0.0314

CC(C)=CCc1c2c(c3occ(-c4ccc(O)c(O)c4)c(=O)c3c1O)C=CC(C)(C)O2
inactive: [1] 0.131 | [2] 0.0868 | [3] 0.0962 | [4] 0.19

COc1cc2c(cc1-c1coc3c4c(ccc3c1=O)OC(C)(C)C=C4)OCO2
inactive: [1] 0.0979 | [2] 0.0365 | [3] 0.112 | [4] 0.0354

O=c1c(-c2ccc3c(c2)OCO3)coc2cc(O)ccc12
inactive: [1] 0.113 | [2] 0.0865 | [3] 0.149 | [4] -2.91

COc1c(-c2coc3cc4c(cc3c2=O)CC(O)C(C)(C)O4)ccc2c1C=CC(C)(C)O2 (configuration not stated)
inactive: [1] 0.0473 | [2] 0.0244 | [3] 3e-05 | [4] 0.094

COc1c2c(cc3occ(-c4ccc5c(c4)OCO5)c(=O)c13)OC(C)(C)C=C2
active: [1] -0.144
inactive: [2] 0.05 | [3] 0.0889 | [4] 0.0736

COc1cc2c3cc1Oc1c(OC)c(OC)cc4c1C(Cc1ccc(O)c(c1)Oc1ccc(cc1)CC3N(C)CC2)N(C)CC4 (configuration not stated)
inactive: [1] 0.135 | [2] 0.0489 | [3] 0.126 | [4] -0.0746

CSCCC(N)C(=O)NC(CC(C)C)C(=O)NC(Cc1ccccc1)C(=O)O (configuration not stated)
inactive: [1] 0.145 | [2] -0.00633 | [3] 0.123 | [4] 0.0328

O=c1cc(-c2cccc3c2Sc2ccccc2S3)oc(N2CCOCC2)c1
inactive: [9] 0.00625 | [10] 0.00883 | [11] -0.0309 | [12] 0.0146 | [13] 0.0133 | [14] 0.00404 | [15] 0.0162 | [16] 0.0289 | [17] -0.0501 | [18] 0.00607 | [19] 0.0363 | [20] -0.0432

O=c1cc(N2CCOCC2)oc2c(-c3ccccc3)cccc12
inactive: 0.025 µM, library screen: screen1, EWS-FLI1 expression: high (no doxycycline) 0.213 | 0.025 µM, library screen: screen1, EWS-FLI1 expression: low (doxycycline-induced shRNA knockdown) 0.0453 | [1] 0.204 | [2] 0.0333 | [5] 0.135 | [6] 0.11 | [4] 0.0932 | [7] 0.15 | [8] 0.0123
active: [3] -0.134 | 25 µM, library screen: screen1, EWS-FLI1 expression: high (no doxycycline) -0.489 | 25 µM, library screen: screen1, EWS-FLI1 expression: low (doxycycline-induced shRNA knockdown) -0.462

O=c1cc(-c2ccccc2)oc2c(O)c(O)ccc12
inactive: [1] 0.189 | [2] -0.0108 | [3] 0.128 | [4] 0.0489

CC(C)CCC[C@@H](C)[C@H]1CC[C@H]2[C@@H]3CC[C@@H]4C[C@H](O)CC[C@]4(C)[C@H]3CC[C@]12C
inactive: [1] 0.108 | [2] 0.0181 | [3] 0.105 | [4] 0.0609

CC1CCC2(OC1)OC1CC3C4CCC5C[C@@H](O)CCC5(C)C4=CCC3(C)C1[C@@H]2C (some centres not stated)
inactive: [1] 0.0912 | [2] 0.0387 | [3] 0.0505 | [4] 0.0779

CCCCCCCCCCCCCCCC(=O)NCC(COP(=O)([O-])OCC[N+](C)(C)C)OC (configuration not stated)
inactive: [5] 0.14 | [6] 0.124 | [7] 0.166 | [8] 0.0176

CCC(=O)c1ccc2c(c1)N(CC(C)N(C)C)c1ccccc1S2 (configuration not stated)
inactive: [1] 0.0889 | [2] 0.155 | [3] 0.168 | [4] 0.297

Cn1cnc([N+](=O)[O-])c1Sc1ncnc2nc[nH]c12
active: 25 µM, library screen: screen2, EWS-FLI1 expression: high (no doxycycline) -0.337
inactive: 0.025 µM, library screen: screen2, EWS-FLI1 expression: high (no doxycycline) 0.138 | 0.025 µM, library screen: screen2, EWS-FLI1 expression: low (doxycycline-induced shRNA knockdown) 0.0997 | [1] 0.0615 | [2] 0.0765 | [5] 0.159 | [6] 0.0607 | [3] -0.0254 | [4] 0.161 | [7] -0.0273 | [8] 0.0557 | 25 µM, library screen: screen2, EWS-FLI1 expression: low (doxycycline-induced shRNA knockdown) 0.03

COc1cc(OC)c(C2NC(=S)NC(C)=C2C(=O)Nc2cccc(Cl)c2)cc1OC (configuration not stated)
inactive: [1] 0.0501 | [2] 0.0639 | [3] 0.0887 | [4] 0.0905

NS(=O)(=O)c1ccc(-c2ccc(/C=C3/SC(=S)N(C4CCCCC4)C3=O)o2)cc1
inactive: [1] 0.109 | [2] 0.0623 | [3] 0.167 | [4] -0.0331

CC(=O)O[C@@]12CO[C@@H]1C[C@H](O)[C@@]1(C)C(=O)[C@H](O)C3=C(C)[C@@H](OC(=O)[C@H](O)[C@@H](NC(=O)OC(C)(C)C)c4ccccc4)C[C@@](O)([C@@H](OC(=O)c4ccccc4)[C@H]21)C3(C)C
active: [9] -2.68 | [10] -0.934 | [11] -2.8 | [12] -1.01 | [13] -2.92 | [14] -1.04 | [15] -2.83 | [16] -1.04 | [17] -2.98 | [18] -1.06 | [19] -2.84 | [20] -1.01

CC(=O)O[C@H]1C(=O)[C@@]2(C)[C@H]([C@H](OC(=O)c3ccccc3)[C@]3(O)C[C@H](OC(=O)[C@H](O)[C@@H](NC(=O)c4ccccc4)c4ccccc4)C(C)=C1C3(C)C)[C@]1(OC(C)=O)CO[C@@H]1C[C@@H]2O
active: [9] -2.57 | [10] -0.853 | [1] -3.63 | [2] -1.46 | [5] -2.49 | [6] -0.868 | [11] -2.24 | [12] -0.787 | [13] -2.68 | [14] -0.947 | [3] -4.22 | [4] -1.51 | [7] -2.93 | [8] -1 | [15] -2.59 | [16] -1.11 | [17] -2.75 | [18] -1.03 | [19] -2.68 | [20] -1.1
